Calls of active or inactive are those of the source. Rule for the calls: active = hit-call score of the fitted dose curve at least 0.9, where 1 is the maximum; inactive = score below 0.9.

The AC50 is the concentration at which the activity in the assay is half-maximal.

Read-out in the assay: catalase (CAT), CAT (gene 847)
Put plainly: LTEA_HepaRG_CAT: Life Technologies and Expression Analysis (LTEA) Assay for catalase (CAT) using HepaRG (AID 2283452). To be noted: mRNA level, 48 h; actives raise or lower the signal. The method, boiled down:
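Differentiated HepaRG cells in serum-free induction medium were dosed 48 h in duplicate, eight half-log concentrations from 100 uM in 0.5% DMSO. Transcript measured by TaqMan qRT-PCR, normalised to ACTB/GAPDH/POLR2A, fitted bidirectionally against DMSO.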
With `CCOC(=O)c1ccc(O)cc1`, the outcome was inactive.
Still for that read-out and setting: next, `CCCN(CCC)c1c([N+](=O)[O-])cc(C(F)(F)F)c(N)c1[N+](=O)[O-]`: “inactive”.
Same read-out and setting: next, `O=C(c1ccccc1)C1CCCCC1`: “inactive”.
As for `C=CCOC(Cn1ccnc1)c1ccc(Cl)cc1Cl` (centres undefined), the AC50 was 33.5 µM (active).
For `CC(C)CCCCCCc1ccc(O)cc1`, the outcome was inactive.
On the same count and under the same terms, the result for `COCCO` reads “inactive”.
Consider `N[C@@H](Cc1cc(I)c(Oc2ccc(O)c(I)c2)c(I)c1)C(=O)O`, for which the AC50 was 7.94 µM (active).
In the case of `COc1c(Cl)ccc(Cl)c1C(=O)O`, the result was inactive.
Still for that read-out and setting: next, `CCC(C)OC(=O)N1CCCCC1CCO` (centres undefined): “inactive”; `CC(C)(C)[C@@H](O)[C@@H](Cc1ccc(Cl)cc1)n1cncn1`: “inactive”.
With `O=C(O)C1(C(=O)Nc2ccc(Cl)cc2Cl)CC1`, the AC50 was 77.4 µM (active).
As to `OB(O)O`, the result was inactive.
As to `CC(=O)[C@H]1CC[C@H]2[C@@H]3CCC4=CC(=O)CC[C@]4(C)[C@H]3CC[C@]12C`, the half-maximal activity concentration (AC50) is 50 µM (active).
For `CCCCC(CC)CN1C(=O)C2C3C=CC(C3)C2C1=O` (centres undefined), the AC50 is 77.2 µM (active).
With `CCN(Cc1c(F)cccc1Cl)c1c([N+](=O)[O-])cc(C(F)(F)F)cc1[N+](=O)[O-]`, the compound was called inactive.
On the same count and under the same terms, the result for `C[C@]12C[C@H](O)[C@H]3[C@@H](CCC4=CC(=O)CC[C@@]43C)[C@@H]1CC[C@@H]2C(=O)CO` reads “inactive”; that for `C#CCOC(=O)[C@@H](C)Oc1ccc(Oc2ncc(Cl)cc2F)cc1`, “inactive”.
In the case of `Cc1nn(C)c(Oc2ccccc2)c1C=NOCc1ccc(C(=O)OC(C)(C)C)cc1`, the AC50 was 2.16 µM (active).
In the case of `CCOC(=O)C(C)Oc1ccc(Oc2nc3ccc(Cl)cc3o2)cc1` (centres undefined), the compound was classed as inactive.

(Values after PubChem BioAssay (EPA / NIEHS).)
